The test concerns Plasmodium falciparum NF54 stage V gametocytes. As to the kind of experiment: viability index relative to DMSO control (fraction); higher = less gametocyte killing. The settings on record: 2.5 µM, incubation time: 72 h. The method, then:
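Broad DOS informer set and blood-stage-active DOS compounds screened in duplicate at 2.5 µM against P. falciparum NF54 stage V gametocytes with the serum-free one-step SaLSSA (1536-well): 72 h at 37 °C under low oxygen, then saponin lysis and MitoTracker Red CMXRos staining, with high-content imaging. Viability index = viable-object count divided by the plate mean of DMSO wells (0 = killed, about 1 = inactive).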

[1] abbreviates: library set: Broad Institute DOS.
Where [2] appears, read: library set: Broad Institute Blood Stage.

The text below walks through data of the supplement of paper PMC4723716.

± gives the uncertainty stated by the source. In all, about 9,900 compounds were measured (“viability index relative to DMSO control”: median about 1, lowest 2% from about 0.85 on). The list comes from a sample in which the lowest values are over-represented; it also holds similar structures and randomly drawn compounds.

`O=C(Cc1cccnc1)N1CC(=O)N2[C@H](C1)[C@@H](c1ccc(/C=C/c3ccccc3)cc1)[C@@H]2CO` registered a viability index under setting [1] of 1 ± 0.029.

Compound `C/C=C/c1ccc([C@H]2[C@@H](CO)N(c3nc(CC)cs3)[C@H]2C#N)cc1` came in with a viability index under setting [1] of 1.09 ± 0.035.

Take `O=C(Nc1ccccc1)N1C[C@@H]2N[C@H](C1)[C@@H]2c1ccc(-c2ccccc2F)cc1`: under setting [1], the viability index was 1.03 ± 0.08.

Compound `CO[C@@H]1CN(C)C(=O)c2cc(NS(C)(=O)=O)ccc2OC[C@@H](C)N(C(=O)C2CCOCC2)C[C@@H]1C` returned a viability index under setting [1] of 1.17 ± 0.07.

Under setting [1], `CC(C)CC#Cc1ccc([C@@H]2[C@@H](CO)N3CCCCN(C(=O)Nc4ccccc4)C[C@@H]23)cc1` registered a viability index of 1 ± 0.15.

`COc1ccc(S(=O)(=O)N(C)C[C@H]2OCCCC[C@@H](C)Oc3ccc(NC(=O)Cc4ccccc4)cc3C(=O)N([C@@H](C)CO)C[C@H]2C)cc1` registered a viability index under setting [1] of 0.773 ± 0.061.

Consider `COc1ccc2c3c([C@@H](CO)N(Cc4cc(OC)cc(OC)c4)C[C@]33CN(C3)C(=O)CN3CCOCC3)n(C)c2c1`, for which the viability index under setting [1] came to 0.879 ± 0.02.

Under setting [1], `OC[C@@H]1[C@H](c2ccc(-c3cccnc3)cc2)[C@@H]2CN(Cc3ccccn3)CCCCN12` came in with a viability index of 1.04 ± 0.06.

In turn, `O=C(C[C@@H]1CC[C@@H]2[C@H](COC[C@@H](O)CN2C(=O)c2ccncc2)O1)NCc1cc(F)cc(F)c1` came in with a viability index under setting [1] of 1.05 ± 0.12.

Under setting [1], `COc1cccc(S(=O)(=O)N(C)C[C@H]2OCc3ccccc3-c3c(n(C)c4ccccc34)C(=O)N([C@H](C)CO)C[C@@H]2C)c1` displayed a viability index of 0.975 ± 0.027.

Under setting [1], `CN(C)C(=O)c1ccc(-c2ccc([C@H]3[C@@H]4CN(Cc5ccccc5Cl)C[C@H]3N4)cc2)cc1` yielded a viability index of 0.846 ± 0.021.

Under setting [1], `C[C@@H]1CN([C@H](C)CO)C(=O)CCCn2cc(nn2)CO[C@@H]1CN(C)Cc1ccccc1` returned a viability index of 0.986 ± 0.035.

With `O=C(C[C@H]1CC[C@@H]2[C@H](COC[C@@H](O)CN2S(=O)(=O)c2ccc(F)cc2)O1)NCCN1CCCCC1`, the viability index under setting [1] was determined as 1.113 ± 0.0099.

Turning to `C[C@@H]1CN([C@@H](C)CO)C(=O)c2cc(NC(=O)CCC(F)(F)F)ccc2O[C@@H](C)CCCCO[C@@H]1CN(C)C(=O)Nc1cccc2ccccc12`, the viability index under setting [1] stood at 0.734 ± 0.082.

For the compound `O=C(Nc1ccccc1)N1CC(=O)N2[C@H](CO)[C@H](c3ccc(C#CC4CCCCC4)cc3)[C@@H]2C1`, the viability index under setting [1] came out at 0.96 ± 0.031.

The compound `C[C@@H]1CN([C@@H](C)CO)S(=O)(=O)c2ccc(C#Cc3cccc(F)c3)cc2O[C@@H]1CN(C)S(=O)(=O)c1cn(C)cn1` displayed a viability index under setting [1] of 0.9512 ± 0.0018.

`COc1ccc(NC(=O)N(C)C[C@@H]2Oc3c(NC(=O)CCCCCC(=O)Nc4ccccc4N)cccc3C(=O)N([C@H](C)CO)C[C@H]2C)cc1`: under setting [1], the viability index is 0.893 ± 0.012.

As for `CCCNC(=O)N1[C@H](C#N)[C@H](c2ccc(C#Cc3ccc(F)cc3)cc2)[C@@H]1CO`, the viability index under setting [2] amounted to 0.844 ± 0.021.

With `OC[C@@H]1[C@H](c2ccc(-c3ccc(F)cc3)cc2)[C@@H](CNC2CCCC2)N1CCC(F)(F)F`, under setting [1], the viability index amounted to 0.557 ± 0.096.

On to `CS(=O)(=O)N1C[C@@H]2N[C@H](C1)[C@@H]2c1ccc(-c2ccccc2)cc1`, for which the viability index under setting [1] was 0.706 ± 0.03.

Take `C[C@H]1CCCCO[C@H](CN(C)C(=O)Nc2cccc3ccccc23)[C@@H](C)CN([C@@H](C)CO)C(=O)c2cc(NC(=O)CCC(F)(F)F)ccc2O1`: the viability index under setting [1] was determined as 0.993 ± 0.057.

Under setting [1], `OC[C@H]1Nc2ccc(C#Cc3ccc(F)cc3)cc2[C@@H]2[C@H]1CCN2Cc1ccc2c(c1)OCO2` gave a viability index of 1.06 ± 0.019.

As for `C[C@@H]1CCCCO[C@H](CN(C)Cc2ccc(Cl)c(Cl)c2)[C@@H](C)CN([C@H](C)CO)C(=O)c2cc(NC(=O)c3ccncc3)ccc2O1`, under setting [1], the viability index stood at 1.05 ± 0.047.

Consider `COc1ccc2c3c([nH]c2c1)[C@@H](CO)N(C[C@]31CN(CC2CC2)C1)C(=O)CN(C)C`, for which, under setting [1], the viability index stood at 0.939 ± 0.018.

In the case of `COc1ccc2c3c([C@H](CO)N(Cc4nccs4)C[C@]33CCN(CC4CCCC4)CC3)n(C)c2c1`, the viability index under setting [1] turned out to be 0.841 ± 0.028.

In turn, `O=C(C[C@@H]1CC[C@@H]2[C@H](COC[C@H](O)CN2Cc2ccc(C(F)(F)F)cc2)O1)N1CCc2ccccc2C1` registered a viability index under setting [1] of 1.078 ± 0.0039.

Under setting [1], `CCCC#Cc1ccc2c(c1)O[C@H](CN(C)Cc1ccccn1)[C@@H](C)CN([C@@H](C)CO)S2(=O)=O` had a viability index of 1.02 ± 0.084.

For the compound `O=C(Cc1ccncc1)N1CC[C@@H]2[C@H](CO)Nc3ccc(Br)cc3[C@@H]21`, the viability index under setting [1] came out at 1.077 ± 0.0015.

In turn, `COc1cccc(S(=O)(=O)N(C)C[C@@H]2Oc3cc(Br)ccc3S(=O)(=O)N([C@@H](C)CO)C[C@@H]2C)c1` showed a viability index under setting [1] of 1.07 ± 0.041.

`O=C(c1cccc(F)c1)N1CC(=O)N2[C@H](C1)[C@@H](c1ccc(-c3cccnc3)cc1)[C@@H]2CO`: the viability index under setting [2] worked out at 0.817 ± 0.042.

Compound `CCCN1[C@H](CO)[C@H](c2ccc(C#Cc3ccccc3)cc2)[C@@H]1CNC1CCCC1` showed a viability index under setting [1] of 0.914 ± 0.021.

Under setting [1], `C/C=C/c1ccc([C@H]2[C@@H](CO)N3CCCCN(S(=O)(=O)c4ccc(OC)cc4)C[C@@H]23)cc1` displayed a viability index of 0.972 ± 0.078.

For the compound `COc1ccc(S(=O)(=O)N(C)C[C@H]2OCCCC[C@H](C)Oc3ccc(NC(=O)Cc4ccccc4)cc3C(=O)N([C@H](C)CO)C[C@@H]2C)cc1`, the viability index under setting [1] was found to be 0.994 ± 0.022.

Compound `C[C@@H]1CCn2cc(nn2)COC[C@H](C)NC1=O` displayed a viability index under setting [1] of 1.06 ± 0.018.

For `CCCNC(=O)N(C)C[C@H]1Oc2ncc(C#CC3CCCCC3)cc2C(=O)N([C@@H](C)CO)C[C@@H]1C`, the viability index under setting [1] came out at 0.929 ± 0.067.

As to `CCCC#Cc1cnc2c(c1)C(=O)N([C@H](C)CO)C[C@@H](C)[C@H](CN(C)C(=O)Nc1cc(F)ccc1F)O2`, the viability index under setting [1] worked out at 0.822 ± 0.058.

Under setting [1], `O=C(C[C@H]1C=C[C@@H](NC(=O)c2ccncc2)[C@H](CO)O1)NCC1CC1` gave a viability index of 1.029 ± 0.0019.

In turn, `COc1cccc(-c2ccc([C@H]3[C@H]4CNC[C@@H]3N4CC3CCCCC3)cc2)c1` returned a viability index under setting [1] of 0.963 ± 0.029.

In turn, `COCC(=O)N1C[C@@H](C)[C@H](OC)CN(C)C(=O)c2ccc(NC(=O)Nc3cccc(F)c3)cc2OC[C@@H]1C` showed a viability index under setting [1] of 1.032 ± 0.0043.

On to `Cc1noc(C)c1S(=O)(=O)Nc1ccc2c(c1)C(=O)N([C@@H](C)CO)C[C@@H](C)[C@@H](CN(C)C(=O)Nc1cccc3ccccc13)OCCCC[C@@H](C)O2`, for which the viability index under setting [1] stood at 0.893 ± 0.066.

In turn, `C[C@@H]1CN([C@@H](C)CO)C(=O)c2cc(/C=C/c3ccccc3)cnc2O[C@@H]1CN(C)S(=O)(=O)c1ccccc1F` showed a viability index under setting [1] of 1.02 ± 0.059.

Compound `COCC#Cc1ccc([C@@H]2[C@@H](CO)N3C(=O)CN(C(=O)Nc4ccccc4F)C[C@@H]23)cc1` yielded a viability index under setting [1] of 1.02 ± 0.025.

`CCN(C[C@H]1N[C@H](CO)[C@@H]1c1ccccc1)C(=O)c1ccncc1` gave a viability index under setting [1] of 1 ± 0.019.

`COc1ccccc1C#Cc1ccc([C@@H]2[C@@H](C#N)N(C(=O)C3CCC3)[C@@H]2CO)cc1` gave a viability index under setting [1] of 1.15 ± 0.082.

On to `C[C@@H](NC(=O)C[C@H]1C=C[C@@H](NS(=O)(=O)c2cccc(F)c2)[C@H](CO)O1)c1ccccc1`, for which the viability index under setting [1] was 1.17 ± 0.04.

Regarding `CCS(=O)(=O)Nc1ccc2c(c1)C(=O)N(C)[C@@H]1CC[C@H](CC(=O)N[C@@H]3CCN(Cc4ccccc4)C3)O[C@@H]1CO2`, the viability index under setting [1] worked out at 1.05 ± 0.04.

Under setting [1], `CC(C)C#Cc1ccc([C@H]2[C@@H](CO)N3C(=O)CN(C(=O)c4ccc5c(c4)OCO5)C[C@@H]23)cc1` registered a viability index of 1.03 ± 0.021.

`COc1ccccc1S(=O)(=O)N(C)C[C@@H]1Oc2cc(/C=C/c3ccccc3)ccc2S(=O)(=O)N([C@H](C)CO)C[C@H]1C` came in with a viability index under setting [2] of 0.808 ± 0.032.
